Records with an inconclusive call do not appear. Activity calls are given as the source filed them. The call rests on the fitted dose curve; in most records, active means well fitted cell-killing curve with a large enough effect; inconclusive means small, poorly fitted or top-dose-only effect; inactive means no such curve, though single readings can be large or run the other way.
Potency means the concentration at half of the fitted maximal effect.

The experiment is described as follows: qHTS of pediatric cancer cell lines to identify multiple opportunities for drug repurposing: Primary screen for SJ-GBM2 cells (AID 1347091). The conditions noted are these: SJ-GBM2 viability, CellTiter-Glo luminescence, 48 h; series mostly up to 46 µM; activity change, negative = cytotoxic: at the top concentration. An excerpt: Drug repurposing or repositioning has been offered as a strategy for drug development in oncology programs. This approach has special potential for childhood cancers and other rare or orphan diseases, where the expected return on new drug development has been a disincentive to pharmaceuticals.
In this project we exploit the poly-pharmacology of drugs to discover new indications via phenotypic screening of a panel of 19 well-characterized cell lines derived from solid tumors seen in children and adolescents. The goal is to identify approved drugs with previously unrecognized anticancer properties that has the potential to reveal new mechanisms and biological processes involved in carcinogenesis or drug resistance. We employed a titration-based paradigm (quantitative high-throughput screening or qHTS), where all compounds were tested at multiple concentrations for their effect on cell viability. Concentration-response curves (CRCs) were derived directly from the primary screen, and both potency and efficacy values were used to identify compounds with robust bioactivity profiles. We screened the NIH Chemical Genomics Center (NCGC) Pharmaceutical Collection (NPC) and Mechanism Interrogation Plate (MIPE) small molecule collections of approved and investigational compounds against these cell lines; and measured metabolically active cells after 48 hours of compound treatment as a proxy for cell viability.
Assay Submitter: Nathalia J. Martinez, National Center for Advancing Translational Sciences, National Institutes of Health, Rockville, MD, USA; email: natalia.martinez@nih.gov
[1] Shen, M et al. Quantitative high-throughput phenotypic screening of pediatric cancer cell lines identifies multiple opportunities for drug repurposing. Oncotarget 2017 Dec 19;9(4):4758-4772. PMID 29435139.
The cells were obtained from University of North Carolina (UNC), Pediatric Preclinical Testing Program (PPT), and Coriell Institute (CI).
qHTS cell viability assay:
Cells were assayed in growth media at a density of 500-1,000 cells/well. Five microliters of cells were dispensed into 1,536-well, white, solid-bottom, TC-treated plates (Greiner Bio One) using a multidrop dispenser and incubated at 37 degrees C, 5% CO2, under a humidified atmosphere for 5 hours. Twenty-three nanoliters of compounds and controls (neutral control DMSO or positive control bortezomib at final concentration of 2.3 µM) were subsequently transferred by Kalypsys pintool. For primary screens, the MIPE collection was tested at 11-point dilutions (final concentrations range from 0.78 nM to 46 µM) and the NPC collection at 8-point dilutions (final concentrations range from 0.59 nM to 46 µM). Compounds tested in follow-up screens were assayed at 11-point dilutions. Cells were incubated for 48 hours, followed by addition of 3 uL of CellTiter-Glo (Promega). After a 15 min incubation at room temperature, samples were analyzed for luminescence intensity using a ViewLux High-throughput CCD imager equipped with clear filters.
Consider `Cc1ncc(CNC(=O)N(CCCl)N=O)c(N)n1`, for which the “activity change, negative = cytotoxic” value is 5.36% (inactive).

In the case of `CCCN1CCC[C@@H]2Cc3nc(N)ncc3C[C@H]21`, the “activity change, negative = cytotoxic” value is 17.6% (inactive). For `CCOP(=S)(OCC)Oc1cc(C)nc(C(C)C)n1`, the “activity change, negative = cytotoxic” value was 14.3% (inactive). As for `Cc1cccc(C)c1NC(=O)CN1CCCC1=O`, the Potency result is “inactive”. As for `COC1(CS(=O)c2ccccc2)CCN(CCc2c[nH]c3ccc(F)cc23)CC1` (stereo not given), the “activity change, negative = cytotoxic” value is 1.19% (inactive). Same read-out and setting: next, `C=C1C[C@@H]2[C@H](CC[C@]3(C)C(=O)CC[C@@H]23)[C@@]2(C)C=CC(=O)C=C12`: -19.6% (inactive). Consider `C[C@@H]1[C@@H](CC(C[C@H]2O[C@@H]3O[C@]4(C)CC[C@@H]5[C@H](C)CC[C@@H]([C@H]2C)[C@@]35OO4)C[S+](=O)([O-])c2ccc(COC(=O)N(C)C)cc2)O[C@@H]2O[C@]3(C)CC[C@H]4[C@H](C)CC[C@@H]1[C@@]24OO3` (stereo not given in full), for which the Potency was 0.469 µM (active).

For the molecule `CC(CCc1ccccc1)NC(C)C(O)c1ccc(O)cc1` (stereo not given), the “activity change, negative = cytotoxic” value was 12.2% (inactive). The same measure, in the same setting: next, `CCC1(C2=NCCN2)Cc2ccccc2O1` (stereo not given): 14.3% (inactive). With `FC(F)(F)c1cccc(C2=CCN(CCc3ccc4ccccc4c3)CC2)c1`, the “activity change, negative = cytotoxic” value is 7.7% (inactive). Turning to `C#CCOC(C(=O)OCCN(C)C)(c1ccccc1)c1ccccc1`, the “activity change, negative = cytotoxic” value was 14.7% (inactive). In the case of `Oc1ccc(Cl)cc1Cc1ccccc1`, the Potency is 12.3 µM (active). Take `OCCOc1ccccc1`: the “activity change, negative = cytotoxic” value is 34.9% (inactive). As to `O=C1CC[C@@]2(O)[C@H]3Cc4ccc(O)c5c4[C@@]2(CCN3CC2CC2)[C@H]1O5`, the Potency result was “inactive”. Consider `Cn1c(CCCC(=O)O)nc2cc(N(CCCl)CCCl)ccc21`, for which the “activity change, negative = cytotoxic” value is -0.358% (inactive). As to `N[C@@H](Cc1ccc(N(CCCl)CCCl)cc1)C(=O)O`, the Potency is 2.64 µM (active). Still for that read-out and setting: next, `CN1CCN(C(=O)O[C@H]2c3nccnc3C(=O)N2c2ccc(Cl)cn2)CC1`: “inactive”. As for `CC(C)=CCOc1c2occc2cc2ccc(=O)oc12`, the “activity change, negative = cytotoxic” value was 1.79% (inactive). For the molecule `O=[N+]([O-])c1cc([As](=O)(O)O)ccc1O`, the “activity change, negative = cytotoxic” value is 20.5% (inactive).

As to `c1ccc2c(c1)Nc1ccccc1S2`, the Potency result is “inactive”. Still for that read-out and setting: as for `CC(C)CC(N(C)C)C1(c2ccc(Cl)cc2)CCC1` (stereo not given), the entry is “inactive”; as for `C#CCN(C)[C@H](C)Cc1ccccc1`, “inactive”. As to `C=CCN1CC[C@]23c4c5ccc(O)c4O[C@H]2C(=O)CC[C@@]3(O)[C@H]1C5`, the “activity change, negative = cytotoxic” value was 15.5% (inactive). For the molecule `CCC(=O)C(CC(C)N(C)C)(c1ccccc1)c1ccccc1` (stereo not given), the “activity change, negative = cytotoxic” value was -5.99% [at 92.7 µM] (inactive). Same read-out and setting: next, `CNC(=O)N1N=C(c2ccc(N)cc2)c2cc3c(cc2CC1C)OCO3` (stereo not given): -11.1% (inactive); `N[C@@H](Cc1ccc(Oc2cc(I)c(O)c(I)c2)c(I)c1)C(=O)O`: 30.9% (inactive). As to `O=c1[nH]c2ccccc2n1CCCN1CCC(n2c(=O)[nH]c3cc(Cl)ccc32)CC1`, the “activity change, negative = cytotoxic” value was -5.44% (inactive). Same read-out and setting: next, `Clc1cccc(N2CCNCC2)c1`: -3.55% (inactive); `CC(=O)Nc1cc([As](=O)(O)O)ccc1O`: 21.7% (inactive). Still for that read-out and setting: next, `CC(C)=CC1C(C(=O)OCc2cccc(Oc3ccccc3)c2)C1(C)C` (stereo not given): 6.07% (inactive); `CC1NCCOC1c1ccccc1` (stereo not given): 16.8% (inactive); `N#CC(C#N)=Cc1ccc(O)c(O)c1`: 5.86% (inactive). With `COc1ccc(C(=O)c2c(C)n(CCN3CCOCC3)c3ccccc23)cc1`, the “activity change, negative = cytotoxic” value was 16.2% (inactive). Same read-out and setting: next, `CC[C@@H](CO)NC(=O)[C@@H]1C=C2c3cccc4c3c(cn4C)C[C@H]2N(C)C1`: 35.5% (inactive).

In the case of `CN(C)CCc1ccc(O)cc1`, the Potency result was “inactive”.

Consider `O=C(NC(O)C(Cl)(Cl)Cl)NC(O)C(Cl)(Cl)Cl` (stereo not given), for which the “activity change, negative = cytotoxic” value is 12.7% (inactive). Still for that read-out and setting: next, `CC(=O)[C@H]1CC[C@H]2[C@@H]3CC[C@H]4C[C@](C)(O)CC[C@]4(C)[C@H]3CC[C@]12C`: 28.8% (inactive). In the case of `COC[C@@H](NC(C)=O)C(=O)NCc1ccccc1`, the “activity change, negative = cytotoxic” value is 9.94% (inactive). As for `Clc1ccc(CCC(Cn2ccnc2)Sc2c(Cl)cccc2Cl)cc1` (stereo not given), the “activity change, negative = cytotoxic” value was -27.7% (inactive).

For `COc1ccccc1N1CCNCC1`, the “activity change, negative = cytotoxic” value was 2.62% (inactive).

The values above are taken from PubChem BioAssay (NCATS).
